Source: PubChem BioAssay (NCATS)
Inconclusive results are not listed. Unless noted, calls come from the whole dose curve; as a rule, active = well fitted curve in either direction with a large enough effect (not every such curve was filed as active); inconclusive = small, poorly fitted or top-dose-only effect, or another doubt; inactive = flat fitted curve, though single readings scatter.

Key:
[1] = AP1 Signaling Pathway (AID 357); conditions: ME-180 AP-1-bla reporter, EGF-induced, beta-lactamase ratio, 5 h; at 17.2 µM (top of the series) unless noted;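 note: ME-180 reporter cells stimulated with EGF at its EC50 level; % is set by controls: 0 for no effect and ±100 for the full control effect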
Procedure, shortened: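 Cells are seeded overnight, exposed to compound titrations and an EC50 level of EGF for 5 hours at 37 °C, then loaded with CCF4 dye for 2.5 hours. Beta-lactamase activity under the AP-1 element is read as a blue/green ratio.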

[2] = NFAT Signaling Pathway (AID 444); conditions: Jurkat NFAT-bla M1, carbachol, beta-lactamase ratio, 5 h; at 17.2 µM (top of the series) unless noted;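 note: carbachol stimulus at about its EC50 of 1 µM final; % is set by controls: 0 for no effect and ±100 for the full control effect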
Procedure, shortened: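 Jurkat cells with NFAT-driven β-lactamase reporter and co-expressed M1 receptor, stimulated with carbachol (final 1 uM, ~EC50), compound titration, 5 h at 37 °C. CCF4 loaded 1 h at RT; 460/530 nm ratio gave %activity and AC50.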

[3] = Stat Signaling Pathway (AID 446); conditions: ME-180 SIE beta-lactamase reporter, IL-6 stimulated, 5 h; at 17.2 µM (top of the series) unless noted;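 note: ME-180 cervical cancer cells given 40 pM IL-6 alongside compound; SIE-controlled beta-lactamase reporter measured as 460/530 nm FRET emission ratio; % is set by controls: 0 for no effect and ±100 for the full control effect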
Procedure, shortened: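 ME-180 cells carrying a SIE-driven beta-lactamase reporter are stimulated with 40 pM IL-6 for 5 h at 37C in the presence of compound. The 460/530 nm FRET substrate ratio is read after 2.5 h at RT. Data are normalised to 300 pM IL-6 and to 125 nM JAK inhibitor controls.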

[4] = biological target: Glucocorticoid receptor (Homo sapiens) (UniProt P04150); assay: GR-GFP Redistribution (AID 450;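 active = compounds whose dose series gives a full or clear partial fitted curve of increased nuclear translocation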; note: potency is the fitted concentration of half-maximal effect)
Sequence of Glucocorticoid receptor (Homo sapiens) (P04150 whole entry, looked up): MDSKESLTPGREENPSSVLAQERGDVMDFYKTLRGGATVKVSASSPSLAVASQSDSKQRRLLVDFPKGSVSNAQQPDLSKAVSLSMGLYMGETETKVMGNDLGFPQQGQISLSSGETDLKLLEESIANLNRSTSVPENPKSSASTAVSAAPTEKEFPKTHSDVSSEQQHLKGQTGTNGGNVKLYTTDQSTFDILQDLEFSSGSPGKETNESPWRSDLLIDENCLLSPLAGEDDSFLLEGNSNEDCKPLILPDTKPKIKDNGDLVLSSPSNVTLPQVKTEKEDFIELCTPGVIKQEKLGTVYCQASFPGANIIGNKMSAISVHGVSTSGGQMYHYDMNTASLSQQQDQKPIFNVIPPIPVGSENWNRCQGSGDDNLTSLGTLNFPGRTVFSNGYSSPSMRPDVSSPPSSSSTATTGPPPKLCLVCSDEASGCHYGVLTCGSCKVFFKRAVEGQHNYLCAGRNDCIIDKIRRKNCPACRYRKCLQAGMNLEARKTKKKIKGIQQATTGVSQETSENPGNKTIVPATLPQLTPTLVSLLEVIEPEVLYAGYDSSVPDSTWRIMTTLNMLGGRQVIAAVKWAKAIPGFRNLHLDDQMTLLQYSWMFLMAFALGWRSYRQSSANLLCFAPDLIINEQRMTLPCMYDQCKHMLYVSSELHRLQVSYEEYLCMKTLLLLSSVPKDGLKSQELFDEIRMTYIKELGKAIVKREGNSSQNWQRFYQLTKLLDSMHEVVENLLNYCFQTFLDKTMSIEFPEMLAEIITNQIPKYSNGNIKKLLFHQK

Cc1ccc(-n2nc3cc(Cl)c(NC(=O)c4ccco4)cc3n2)cc1
inactive: activity change, negative = inhibition [1] 28.5% | activity change, negative = inhibition [2] -3.83% | activity, negative = inhibition [3] -1.11% | Potency [4] > 20.6 µM

O=C(NCc1ccco1)c1ccc(=O)[nH]n1
inactive: activity change, negative = inhibition [1] -6.2% | activity change, negative = inhibition [2] -1.91% | activity, negative = inhibition [3] -5.82% | Potency [4] > 20.6 µM

CC1(C)C/C(=C(/C#N)C(N)=O)CCO1
inactive: activity change, negative = inhibition [1] -0.694% | activity change, negative = inhibition [2] 2.44% | activity, negative = inhibition [3] 4.37% | Potency [4] > 20.6 µM

COc1ccc(/C=C(/C#N)c2cccnc2)cc1OC
inactive: activity change, negative = inhibition [1] -13.8% | activity change, negative = inhibition [2] -0.696% | activity, negative = inhibition [3] 5.95% | Potency [4] > 20.6 µM

COc1cc(Cn2ccnc2)c(OC)cc1Cn1ccnc1
inactive: activity change, negative = inhibition [1] 5.72% | activity change, negative = inhibition [2] -19.5% | activity, negative = inhibition [3] 4.23% | Potency [4] > 20.6 µM

CSc1nnc2n(C3CCCCC3)c(=O)c3c4c(sc3n12)CCCC4
inactive: activity change, negative = inhibition [1] 19.1% | activity change, negative = inhibition [2] 3.83% | activity, negative = inhibition [3] 14.1% | Potency [4] > 20.6 µM

CCCCCOc1ccccc1C(=O)NCC(=O)O
inactive: activity change, negative = inhibition [1] 1.59% | activity change, negative = inhibition [2] 0.449% | activity, negative = inhibition [3] 9.43% | Potency [4] > 20.6 µM

Cc1nc2c(c(=O)n1CC1CCCO1)c1nc3ccccc3nc1n2CCC(C)C (stereo unspecified)
inactive: activity change, negative = inhibition [1] 6.32% | activity change, negative = inhibition [2] -6.4% | activity, negative = inhibition [3] -12.2% | Potency [4] > 20.6 µM

Nc1nnnn1/N=C/c1ccccn1
inactive: activity change, negative = inhibition [1] -1.28% | activity change, negative = inhibition [2] -4.47% | activity, negative = inhibition [3] -2.26% | Potency [4] > 20.6 µM

CCCCC1(C(=O)OCC)CC(CN2CCOCC2)OC1=O (stereo unspecified)
inactive: activity change, negative = inhibition [1] 2.64% | activity change, negative = inhibition [2] -18.1% | activity, negative = inhibition [3] 3.3% | Potency [4] > 20.6 µM

C=C(C)CN1CCN(c2c(CCC#N)c(C)c(C#N)c3nc4ccccc4n23)CC1
inactive: activity change, negative = inhibition [1] 6.83% | activity change, negative = inhibition [2] 20% | activity, negative = inhibition [3] 9.9% | Potency [4] > 20.6 µM

COCCCNc1nc2c(c(=O)n(C)c(=O)n2C)n1Cc1cccc(OC)c1
inactive: activity change, negative = inhibition [1] -8.39% | activity change, negative = inhibition [2] -4.82% | activity, negative = inhibition [3] -3.35% | Potency [4] > 20.6 µM

COC(=O)CSc1nc2c(c(=O)n(C)c(=O)n2C)n1CCC(C)C
inactive: activity change, negative = inhibition [1] 10.4% | activity change, negative = inhibition [2] -5.51% | activity, negative = inhibition [3] 6.93% | Potency [4] > 20.6 µM

Cc1cc(=O)oc(C)c1C(=O)NCCc1ccccc1
inactive: activity change, negative = inhibition [1] 8.18% | activity change, negative = inhibition [2] -8.25% | activity, negative = inhibition [3] 14.6% | Potency [4] > 20.6 µM

CN(C)CCCNCCCCNC(=O)/C=N/O
inactive: activity change, negative = inhibition [1] 5.81% | activity change, negative = inhibition [2] 11.9% | activity, negative = inhibition [3] -0.521% | Potency [4] > 20.6 µM

C=CCNc1nc(-c2cccc(OC)c2O)nc2ccccc12
inactive: activity change, negative = inhibition [1] 20.2% | activity change, negative = inhibition [2] 4.81% | activity, negative = inhibition [3] -11.9% | Potency [4] > 20.6 µM

CC(=O)Oc1ccccc1C1OCCN1C(C)=O (stereo unspecified)
inactive: activity change, negative = inhibition [1] 14.2% | activity change, negative = inhibition [2] -10.3% | activity, negative = inhibition [3] 17% | Potency [4] > 20.6 µM

CC(=O)c1cc(C#N)c(SCC(=O)C(C)(C)C)nc1C
inactive: activity change, negative = inhibition [1] -4.83% | activity change, negative = inhibition [2] -23.2% | activity, negative = inhibition [3] 12.6% | Potency [4] > 20.6 µM

CCCC1Cc2c(sc3ncnc(N)c23)CO1 (stereo unspecified)
inactive: activity change, negative = inhibition [1] -16.4% | activity change, negative = inhibition [2] -5.16% | activity, negative = inhibition [3] -9.41% | Potency [4] > 20.6 µM

Cc1nc(Nc2ncc3c(n2)CC(C)(C)CC3=O)nc2ccccc12
inactive: activity change, negative = inhibition [1] -5.98% | activity change, negative = inhibition [2] 10.6% | activity, negative = inhibition [3] -25% | Potency [4] > 20.6 µM

Cc1nnc(SCc2nc3ccccc3[nH]2)s1
inactive: activity change, negative = inhibition [1] 1.21% | activity change, negative = inhibition [2] 8.95% | activity, negative = inhibition [3] 4.08% | Potency [4] > 20.6 µM

COc1cc(C2C(C(=O)c3sc(C)nc3C)=C(O)C(=O)N2CCN(C)C)cc(OC)c1OC (stereo unspecified)
inactive: activity change, negative = inhibition [1] -0.396% | activity change, negative = inhibition [2] 1.9% | activity, negative = inhibition [3] 8.27% | Potency [4] > 20.6 µM

CCCCOC(=O)c1[nH]c(C)c(C(=O)OC)c1C
inactive: activity change, negative = inhibition [1] -3.13% | activity change, negative = inhibition [2] 8.05% | activity, negative = inhibition [3] -9.04% | Potency [4] > 20.6 µM

COC(=O)CNC(=O)c1c(C)cc(=O)oc1C
inactive: activity change, negative = inhibition [1] 21.5% | activity change, negative = inhibition [2] 13.6% | activity, negative = inhibition [3] 5.86% | Potency [4] > 20.6 µM

Cc1ccc(C(=O)NCCCNCCCNC(=O)c2ccc(C)nc2)cn1
inactive: activity change, negative = inhibition [1] 8.18% | activity change, negative = inhibition [2] -5.81% | activity, negative = inhibition [3] 5.34% | Potency [4] > 20.6 µM

Cc1cc(C)nc(NC2=NCC(=O)N2c2cccc(Cl)c2)n1
inactive: activity change, negative = inhibition [1] 3.62% | activity change, negative = inhibition [2] -0.714% | activity, negative = inhibition [3] 0.214% | Potency [4] > 20.6 µM

O=C1OC(Nc2ccc(Br)cn2)c2ccccc21 (stereo unspecified)
inactive: activity change, negative = inhibition [1] 12.2% | activity change, negative = inhibition [2] 16.3% | activity, negative = inhibition [3] 3.14% | Potency [4] > 20.6 µM

O=C(NCC(F)(F)F)N1CCOCC1
inactive: activity change, negative = inhibition [1] 6.11% | activity change, negative = inhibition [2] 0.794% | activity, negative = inhibition [3] -4.01% | Potency [4] > 20.6 µM

COc1ccc2c(c1)n([O-])c1c([n+]2=O)CCC1
inactive: activity change, negative = inhibition [1] 13.4% | activity change, negative = inhibition [2] -5.03% | activity, negative = inhibition [3] 7.82% | Potency [4] > 20.6 µM
